Assay outcomes: PubChem, National Center for Advancing Translational Sciences (NCATS)
Nrf2 activator – qHTS of Nrf2 Activators. AREc32 ARE-luciferase reporter (MCF7-derived line), luminescence, 24 h. Potency, µM (top dose mostly 46.1 µM), for inactives: top-dose activation, hits mostly activators. hit rate 0.31% among 410,000. AID 624171, 2012; also: % of control where 0% means no effect; nearly all actives have a fitted effect of over 65% in size
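Each well held 1000 AREc32 cells, which were incubated with compound for 24 hr at 37 deg C after overnight attachment, and ARE reporter activity was quantified by firefly luciferase luminescence.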
A549 tox – Nrf2 qHTS screen for inhibitors: counterscreen for cytotoxicity; A549 ARE-Fluc cells, CellTiter-Fluor viability, 18-24 h; Potency, µM (highest dose often 46 µM), for the others: at the top dose activity change, negative = cytotoxicity, most hits filed as inhibitors; hit rate 0.16% among 390,000; AID 504648, 2011; also: % is scaled to controls: 0 for no effect and ±100 for the full control effect
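Cytotoxicity counterscreen: CellTiter-Fluor fluorescence was measured in A549 ARE_Fluc cells after 18-24 h of compound exposure in a concentration series. The subsequent BugLite luminescent read reports ARE-luciferase activity.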
ATXN2 expr inh – Primary qHTS for Inhibitors of ATXN expression; HEK-293 ATXN2-luciferase reporter, luminescence, 24 h; Potency, µM (highest dose often 57 µM), for the others: at the top dose activity change, negative = inhibition, most hits filed as inhibitors; hit rate 0.72% among 360,000; AID 1745845, 2022; also: % is scaled to controls: 0 for no effect and ±100 for the full control effect; nearly all actives have a fitted effect of over 55% in size
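ATXN2-luciferase reporter cells (luciferase flanked by upstream and downstream ATXN2 gene portions) were treated 24 h at 37 °C with compounds at up to 57 uM. SteadyGlo luminescence gave expression; GF-AFC fluorescence gave viability.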
ATXN viability – Viability Counterscreen for Primary qHTS for Inhibitors of ATXN expression; S2 cells (HEK-293 line with an ATXN2-luciferase reporter) viability, CellTiter-Fluor protease fluorescence, 24 h; Potency, µM (series often up to 56.7 µM), hits mostly cytotoxic; hit rate 0.49% among 400,000; AID 651635, 2014; also: nearly all actives have a fitted effect of over 40% in size
Nrf2 block – Nrf2 qHTS screen for inhibitors; A549 ARE-Fluc reporter, luciferase luminescence, 18-24 h; Potency, µM (top dose mostly 46 µM), inactives show at the top dose activity change, negative = inhibition, usual class: inhibitors; hit rate 2.1% among 360,000; also: % is scaled to controls: 0 for no effect and ±100 for the full control effect; nearly all actives have a fitted effect of over 60% in size
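Cells were seeded and rested 2 h, then exposed to compounds for 18-24 h. CellTiter-Fluor was read first as a viability measure. BugLite was added 15 min before the final luminescent read of ARE-luciferase activity in A549 cells.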
* = called active by the depositor; i = inactive; ? = inconclusive; . = not tested or not shown; [ ] = remark or other dose. A selection: hits, their analogues and other compounds. The true share with any hit is near 2.9%. Calls follow the shape of the dose curve; as a rule, active = well fitted curve in the direction sought with a large enough effect; inconclusive = small, poorly fitted or top-dose-only effect, or another doubt; inactive = no such curve, though single readings can be large; an effect the other way counts as inactive or inconclusive. Potency is read from the fitted curve at half-maximal effect.

SMILES	Nrf2 activator	A549 tox	ATXN2 expr inh	ATXN viability	Nrf2 block
CCOc1ccc(CN(C)C(=O)CNC(=O)c2ccccc2)cc1	2%	1%	1%	i	-26%
CC1(C)CC[C@]2(C(=O)O)CC[C@]3(C)C(=CC[C@@H]4[C@@]5(C)CC[C@H](O[C@@H]6O[C@H](C(=O)O)[C@@H](O)[C@H](O[C@@H]7OC[C@H](O)[C@H](O)[C@H]7O)[C@H]6O)C(C)(C)[C@@H]5CC[C@]43C)[C@@H]2C1	-3%	?	11µM*	11µM*	21µM*
O=C(O)CCCn1c(O)c(C=C2N=c3ccccc3=N2)sc1=S	14µM*	?	-16%	?	-14%
COc1cc(O)c2c(c1)C1OC1C[C@H](O)[C@H](O)C(=O)C=CC[C@H](C)OC2=O (stereo partly specified)	.	.	6.9µM*	.	.
CCCCCCSc1cc(-c2nc3ccc(C)cn3c2NCCCC)ccc1OC	-1%	-14%	0%	14µM*	-15%
C#CCOCCOCCOCCNc1nc(N2CCN(C(=O)CCCCCCCCCCNC(=O)Cn3cc(C[C@@H](C)O)nn3)CC2)nc(N2CCN(C(=O)CCCCCCCCCCNC(=O)Cn3cc(C[C@@H](C)O)nn3)CC2)n1	5%	?	?	?	?
CC(C=CC1=C(C)CCCC1(C)C)=CC=CC(C)=CC(=O)Nc1ccc(O)cc1	.	.	50µM*	.	.
CCOc1ccc(-c2nnc(SCC(=O)Nc3ccc4c(c3)c3ccccc3n4CC)n2N)cc1	4%	?	32µM*	.	?
Cc1c2oc3c(C)ccc(C(=O)NC4C(=O)NC(C(C)C)C(=O)N5CCCC5C(=O)N(C)CC(=O)N(C)C(C(C)C)C(=O)OC4C)c3nc-2c(C(=O)NC2C(=O)NC(C(C)C)C(=O)N3CCCC3C(=O)N(C)CC(=O)N(C)C(C(C)C)C(=O)OC2C)c(N)c1=O (stereo unspecified)	.	.	0.0004µM*	.	.
CCOC(=O)C1=C(c2ccccc2)NC(N)=NC1c1ccc(OCc2ccc(C(=O)OC)cc2)cc1 (stereo unspecified)	-2%	1%	25µM*	28µM*	-5%
COc1cc(SC)ccc1C(=O)N1CCN(Cc2ccc3c(c2)OCO3)CC1	1%	-3%	.	?	15µM*
CCCCCn1c(N2CCC(Cc3ccccc3)CC2)nc2c1c(=O)[nH]c(=O)n2C	-1%	?	?	.	23µM*
CC(=O)OCC(=O)[C@@]1(O)[C@H](C)C[C@H]2[C@@H]3C=C(C)C4=Cc5c(cnn5-c5ccccc5)C[C@]4(C)[C@@H]3[C@@H](O)C[C@@]21C	.	.	27µM*	.	.
Cc1ccc(/C=N/N(C)S(=O)(=O)c2ccc(C)cc2)cc1	0%	-1%	-23%	i	26µM*
COc1ccc(CNC(=O)[C@H](C)N2C(=O)N3CCc4c([nH]c5ccc(OC)cc45)[C@@]3(C)C2=O)cc1	0%	-1%	-10%	i	-8%
CCC(=O)Nc1ccc(C(=O)Cn2ncc(Cl)c(Cl)c2=O)cc1	6.3µM*	-3%	.	25µM*	17%
COc1ccccc1C(=O)Oc1c(Sc2ccccc2)c(C)nn1-c1ccccc1	-1%	?	?	11µM*	8%[9.27 µM]
CCCCCOc1ccc(NC(=O)C(=O)NCCCn2ccnc2)cc1	0%	-1%	-33%	?	9.2µM*
O=c1cc(-c2cccs2)oc2ccc(Cl)cc12	11µM*	-5%	46%	i	?
COc1ccccc1NC(=O)N1CCn2c(nc3ccccc32)C1	-1%	-3%	3%	i	10%
COc1ccc(Cl)cc1-c1cc(C(=O)NCc2cc(C(F)(F)F)cc(C(F)(F)F)c2)[nH]n1	10%	.	-13%	i	.
COc1cc(C(=O)NC2CCN(C)CC2)ccc1Nc1ncc2c(n1)N(CCc1ccccc1)CCC(=O)N2C	-3%	-20%	-2%	i	?
O=C(Nc1ccccn1)c1ccc(S(=O)(=O)N2CCCC2)cc1	4%	-4%	-1%	i	3%
CNC(=O)/C(C#N)=C/c1c(N(Cc2ccccc2)Cc2ccccc2)nc2ccccn2c1=O	5%	23µM*	-9%	i	?
CN(c1ncccc1CNc1nc(Nc2ccc3c(c2)CC(=O)N3)ncc1C(F)(F)F)S(C)(=O)=O	.	.	4.3µM*	.	.
SMILES	Nrf2 activator	A549 tox	ATXN2 expr inh	ATXN viability	Nrf2 block
CCOc1ccc(NC(=O)NC(=O)N(C)S(=O)(=O)c2ccc(C)cc2)cc1	0%	-1%	6%	i	13%
CC(=O)c1ccc(N2CCN(C(=O)CCC(=O)Nc3ccc4nc(N5CCCCC5)cc(C)c4c3)CC2)cc1	6%	-4%	?	i	4%
CCn1c2ccccc2c(=O)c2ccccc21	2%	?	-8%[11.3 µM]	.	?
COc1ccc(CCNc2nc(-c3cccnc3)cs2)cc1OC	0%	-6%	-23%	i	23µM*
CC1CCCCN1C(=O)COC(=O)C1CCN(S(=O)(=O)c2ccc(Cl)c(C(F)(F)F)c2)CC1 (stereo unspecified)	1%	2%	-26%	i	9%
Cc1cccc(-n2c(SCC(=O)Nc3ccccc3Cl)nc3n[nH]c(C)c3c2=N)c1	-3%	-9%	.	.	.
COc1ccc(-c2cnc(OC(C)(C)C)nc2OC(C)(C)C)cc1OC	0%	?	-7%	i	23µM*
Cc1nn(Cc2cccc(F)c2)c(C)c1NC(=O)c1c(Cl)cnn1C	0%	1%	4%	i	-8%
CCOc1cc(C(=S)N2CCOCC2)ccc1OS(=O)(=O)c1ccc(NC(C)=O)cc1	1%	-15%	-21%	i	9.2µM*
COc1cccc(CN(C(=O)Cc2c[nH]c3ccccc23)C(C(=O)NC2CCCCC2)c2ccc(C)o2)c1 (stereo unspecified)	5%	?	?	?	21µM*
Nc1ccn([C@@H]2O[C@H](CO)[C@@H](O)C2(F)F)c(=O)n1	.	.	32µM*	?	.
CCOC(=O)c1ccc(Nc2ncnc3c2cnn3C)cc1	0%	-1%	6%	i	-3%
CCCOc1ccc2c(c1)C(=NN=C(N)N)c1cc(OCCC)ccc1-2	-3%	-25%	20µM*	25µM*	4%
O=C(Nc1ccc2oc(-c3ccccc3)nc2c1)c1ccc2c(c1)OCCO2	-1%	?	-19%	?	9.2µM*
CC1=C(CO)C(=O)O[C@@H]([C@@H](C)[C@H]2CC[C@H]3[C@@H]4C[C@H]5O[C@]56[C@@H](O)C=CC(=O)[C@]6(C)[C@@H]4CC[C@]23C)C1	.	.	3.1µM*	.	.
O=C(NN=C1c2ccccc2-c2ccccc21)c1ccccc1	4%	-25%	-11%	i	?
O=C(Nc1ccccc1)c1ccc(F)c(S(=O)(=O)N2CCOCC2)c1	0%	-2%	3%	i	15%
O=C(Nc1cccnc1)C1(F)C(F)(F)C(F)(F)C(F)(F)C(F)(F)C1(F)F	10µM*	0%	-3%	i	.
CCOC(=O)CC1C(=O)NCCN1C(=O)c1ccc(Cl)cc1 (stereo unspecified)	-1%	6%	0%	i	13%
COc1ccccc1-c1cc(C(F)(F)F)nc(S(=O)(=O)CCCC(=O)NC(C)C)n1	?	?	?	32µM*	?
c1ccc(CCNc2nc(-c3ccccn3)nc3ccccc23)cc1	0%	?	?	?	10µM*
